The values that follow come from PubChem BioAssay.

Activity calls are given as the source filed them.

A short description of assay [1]: A549 cell viability effects, profiling panel, calcein-AM fluorescence, 48 h, basal (AID 1162). As to conditions: higher = more signal.
The nature of assay [2]: adipocyte viability effects, profiling panel, cell-based, 3T3-L1 adipocytes, calcein-AM fluorescence, 48 h, basal (AID 1163). As to conditions: 3T3-L1 adipocytes viability, higher = more signal.
The nature of assay [3]: HepG2 cell viability effects, profiling panel, calcein-AM fluorescence, 48 h, basal (AID 1164). As to conditions: higher = more signal.
Assay [4] is described as follows: MM1S cell viability effects, profiling panel, calcein-AM fluorescence, 48 h, basal (AID 1165).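 Note: viability of MM1S multiple myeloma cells under basal unstimulated conditions.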 As to conditions: higher = more signal.
Assay [5] in a line: basal RPMI8226 viability, no added stimulus, profiling panel, cell-based, calcein-AM fluorescence, 48 h, PK04 Diversity Set (AID 1166).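 Note: cells grown under basal conditions without added stimulus.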 Conditions: RPMI8226 myeloma viability, higher = more signal.
The nature of assay [6]: basal HepG2 mitochondrial membrane potential changes, profiling panel, cell-based, JC-1 fluorescence, 24 h, 100 nL compound (AID 1167). As to conditions: higher = more signal.
The nature of assay [7]: basal 3T3-L1 adipocyte mitochondrial potential changes, profiling panel, cell-based, JC-1 fluorescence, 3T3-L1 adipocytes, 24 h, 100 nL compound (AID 1168). As to conditions: JC-1 mitochondrial fluorescence, higher = more signal, called active from +8 up or from −8 down.
A short description of assay [8]: basal RPMI8226 mitochondrial membrane potential changes, profiling panel, cell-based, JC-1 fluorescence, 24 h, 100 nL compound (AID 1169). Conditions: RPMI8226 myeloma, JC-1 mitochondrial potential fluorescence, higher = more signal.
A short description of assay [9]: basal MM1S mitochondrial membrane potential changes, profiling panel, cell-based, JC-1 fluorescence, 24 h, 100 nL compound (AID 1170). Conditions: higher = more signal.
A short description of assay [10]: A549 lung cancer cell viability effects, profiling panel, resazurin fluorescence, 24 h, PK04 Diversity Set (AID 1171). As to conditions: higher = more signal, called active from +8 up or from −8 down. A general note: Resazurin is reduced to fluorescent resorufin, in cell work by metabolically active cells.
Note: test concentration not given here.

Take `C=C(CCCC)/C(=C/C[C@@H](OC(C)=O)c1cccc(OCCO)c1)c1cnc2ccccc2c1`: the z-score in assay [1] was 0.238; in assay [2], 1.3; in [3] it was -0.0152; in assay [4], -1.47; in assay [5], -2.31; in assay [6], 2.23. Also, the z-score is -2 (inactive) in assay [7], -0.423 in assay [8], -0.714 in [9] and 0.329 (inactive) in assay [10].
Take `COCCCNC(=O)[C@@]1(Cc2ccccc2CN=[N+]=[N-])N=C(c2ccc(OCCCO)cc2)O[C@H]1c1ccccc1CN=[N+]=[N-]`: the z-score in assay [1] was -0.768; in assay [2], 1.56; in [3] it was -0.983; in assay [4], -2.88; in assay [5], -3.94; in assay [6], 1.57. Moreover, the z-score in assay [7] is 2.31 (inactive); in assay [8], -1.2; in assay [9] it was -2.64; in assay [10], -1.2 (inactive).
Consider `CN(C)C(=O)[C@]1(Cc2ccccc2)N=C(c2ccc(OCCCO)cc2)O[C@@H]1c1ccccc1N=[N+]=[N-]`, for which the z-score in [1] is -0.279; in [2] it was -0.336; in assay [3], -0.987; in assay [4], -3.2; in [5], -4.26; in [6], 1.43. The z-score is 2.9 (inactive) in assay [7], -1.18 in [8], -2.37 in assay [9] and -1.75 (inactive) in [10].
As for `CS(=O)(=O)CCOC(=O)C1=CC(CCCO)=CC(C2CC2)N(Cc2cc3c(cc2Br)OCO3)C=C1C(=O)OCCS(C)(=O)=O` (stereo not given), the z-score was 1.25 in assay [1]; 0.385 in assay [2]; 0.862 in assay [3]; -0.538 in [4]; -0.246 in [5]; 3.31 in [6]. For the same molecule, the z-score is 0.262 (inactive) in assay [7], -0.41 in assay [8], -1.37 in [9] and 0.796 (inactive) in assay [10].
Turning to `O=C1C[C@@](C(=O)NCc2ccccc2)(c2ccc([N+](=O)[O-])cc2)[C@@H](c2ccc(CO)cc2)N1CC12CC3CC(CC(C3)C1)C2`, the z-score in assay [1] was -0.702; in assay [2], 0.0687; in [3], -0.487; in assay [4], -2.81; in [5], -4.32; in assay [6], 2.17. The z-score in [7] is 0.112 (inactive); in [8] it was -0.552; in assay [9], -1.2; in assay [10], -3.09 (inactive).
Consider `O=C(CS)NCCCCCNC(=O)[C@H]1C[C@H]2C(=O)NCC(=O)N2[C@H]1c1ccc(O)cc1`, for which the z-score was 0.67 in [1]; 0.537 in assay [2]; -0.815 in assay [3]; 0.0607 in [4]; -0.261 in assay [5]; -0.557 in assay [6]. Also, the z-score was 0.185 (inactive) in [7], 0.415 in [8], -0.167 in assay [9] and 0.847 (inactive) in assay [10].
With `COc1ccc(C(O)C2C=CC3C(=O)N(C)C(=O)C3N2NC(=O)OC(C)(C)C)c2ccccc12` (stereo not given), the z-score in assay [1] was -0.844; in assay [2], -0.769; in [3], -1.99; in assay [4], 0.18; in assay [5], -0.463; in [6], -2.62. Further, the z-score is 0.549 (inactive) in assay [7], 0.674 in assay [8], 0.932 in assay [9] and 1.94 (inactive) in [10].
For `C=C(CCCC)/C(=C/C[C@H](OC(C)=O)c1ccccc1OCCO)c1cnc2ccccc2c1`, the z-score in [1] is 0.615; in [2], -0.466; in assay [3], 0.0984; in [4], -3.37; in [5], -2.83; in [6], 1.14. Moreover, the z-score in [7] was -1.26 (inactive); in assay [8], -0.247; in assay [9], -0.172; in assay [10], -0.344 (inactive).
`COC(=O)[C@@]1(Cc2ccccc2)[C@H]2c3cc(C(=O)N(C)C)n(Cc4ccc(OC)c(OC)c4)c3C[C@H]2CN1C(=O)c1ccccc1`: the z-score in assay [1] is -1.29; in [2], -0.24; in [3], 0.148; in assay [4], -1.42; in assay [5] it was -2.64; in assay [6] it was 0.811. Also, the z-score in assay [7] is -1.12 (inactive); in assay [8], -0.706; in assay [9], -1.14; in assay [10], -1.2 (inactive).
`C=C(C(=O)CC[C@H](OC(C)=O)c1ccccc1OCCO)C(C)C`: the z-score is -2.33 in [1]; -0.375 in assay [2]; -3.04 in assay [3]; -0.899 in assay [4]; -1.94 in assay [5]; -0.892 in [6]. Moreover, the z-score is 1.99 (inactive) in assay [7], -0.621 in [8], -1.19 in [9] and -2.7 (inactive) in assay [10].
Turning to `CCOC(=O)C1=CC[C@@H](c2ccc(C(F)(F)F)cc2)N(S(=O)(=O)c2ccc(C)cc2)[C@H]1c1ccccc1`, the z-score in assay [1] was -0.664; in assay [2], -1.01; in assay [3], 0.0691; in assay [4] it was -2.36; in [5] it was -1.95; in assay [6] it was -1.59. In addition, the z-score in [7] was 0.154 (inactive); in assay [8], -1.11; in assay [9] it was -3.18; in assay [10], 0.138 (inactive).
With `COCCOC(=O)N1C(=O)[C@@]2(c3ccccc31)[C@H](C(N)=O)[C@H]1C(=O)O[C@H](c3ccccc3)[C@H](c3ccccc3)N1[C@@H]2c1ccc(O)cc1`, the z-score is 0.75 in [1]; -0.0824 in assay [2]; 1.51 in assay [3]; 0.84 in assay [4]; 0.248 in assay [5]; -0.244 in assay [6]. The z-score in [7] is 0.571 (inactive); in assay [8] it was -0.795; in assay [9] it was 0.119; in [10], -1.37 (inactive).
Consider `O=C1O[C@H](c2ccccc2)[C@H](c2ccccc2)N2[C@H]1[C@@H](C(=O)N1CCN(c3ncccn3)CC1)[C@]1(C(=O)Nc3ccc(C#CC4=CCCCC4)cc31)[C@H]2c1ccccc1OCCO`, for which the z-score in assay [1] was -1.02; in [2] it was 1.09; in assay [3] it was -0.769; in assay [4], -2.23; in assay [5], -1.72; in [6], -0.915. Also, the z-score is 2.88 (inactive) in assay [7], -1.18 in assay [8], -1.01 in assay [9] and -1.34 (inactive) in assay [10].
Take `CCN(CC)c1ccc(N2CC=CC34O[C@@H]5C=CCOC(=O)[C@@H]5[C@H]3C(=O)N(CCCCCCO)[C@@H]4C2=O)cc1` (stereo not given in full): the z-score in assay [1] is -0.705; in assay [2], 0.839; in [3], -0.0976; in [4] it was 1.4; in assay [5] it was 0.922; in [6], 0.554. Moreover, the z-score was 1.21 (inactive) in [7], 0.267 in [8], -0.72 in assay [9] and 1.37 (inactive) in assay [10].
With `C=CCN1Cc2ccccc2[C@@H]2OC(c3ccc(OCCCO)cc3)=N[C@]2(CCS(=O)(=O)c2ccccc2)C1=O`, the z-score in assay [1] was -0.251; in [2], 0.771; in assay [3] it was 0.574; in [4], -1.12; in assay [5], -0.664; in assay [6] it was -0.187. The z-score was -0.303 (inactive) in [7], -1.06 in assay [8], -0.181 in assay [9] and 0.315 (inactive) in assay [10].
As for `CCCCN1CC=CC23O[C@@H]4C=CCOC(=O)[C@@H]4[C@H]2C(=O)N(CCCCCCO)[C@@H]3C1=O` (stereo not given in full), the z-score was 0.327 in assay [1]; -1.36 in [2]; 0.215 in assay [3]; 0.546 in assay [4]; 0.569 in [5]; -0.71 in assay [6]. Besides, the z-score in assay [7] was -0.228 (inactive); in assay [8], 0.76; in assay [9], -0.12; in [10] it was -0.499 (inactive).
For `CC(c1ccccc1)C(O)C1C=CC2C(=O)N(c3ccccc3)C(=O)C2N1Nc1ccccc1` (stereo not given), the z-score in [1] is -0.477; in assay [2], 0.618; in assay [3] it was -0.645; in assay [4], -0.476; in assay [5] it was -0.823; in assay [6] it was -2.36. In addition, the z-score in assay [7] was -0.266 (inactive); in assay [8] it was -0.814; in assay [9], -0.547; in [10], -1.15 (inactive).
For `COc1cc(CO)cc(I)c1O[C@H]1C=C(C(=O)NCCO)C[C@@H](N(C(=O)c2cc3ccccc3oc2=O)C2CCCCCC2)[C@@H]1O`, the z-score was 0.062 in assay [1]; 1.54 in assay [2]; 1.11 in assay [3]; 0.443 in [4]; -0.704 in assay [5]; -1.63 in assay [6]. For the same molecule, the z-score in [7] was -1.51 (inactive); in assay [8], -0.27; in assay [9] it was -1.21; in assay [10], 0.0258 (inactive).
For `CC(=O)n1cc(C(O)C2C=CC3C(=O)NC(=O)C3N2Nc2ccccn2)c2ccccc21` (stereo not given), the z-score in [1] is -0.407; in assay [2] it was -1.52; in assay [3], -0.252; in assay [4], 0.0238; in assay [5], 0.102; in assay [6], -0.743. The z-score is -0.424 (inactive) in assay [7], 0.634 in assay [8], -0.0433 in assay [9] and -1.02 (inactive) in assay [10].
`O=C1C2C=CC(C(O)C=Cc3ccc([N+](=O)[O-])cc3)N(Nc3ccccc3F)C2C(=O)N1c1ccccc1` (stereo not given): the z-score was -0.212 in assay [1]; -0.846 in assay [2]; -0.0729 in assay [3]; -1.45 in assay [4]; -0.343 in assay [5]; -1.33 in assay [6]. The z-score in assay [7] is -1.55 (inactive); in assay [8], -0.22; in assay [9], -1.54; in assay [10], 0.0067 (inactive).
Take `CO[C@H]1O[C@H](CO)[C@@H](OC(=O)Nc2ccccc2)[C@@H]2OC(=O)[C@@H](Cc3ccc4ccccc4c3)C/C=C/C[C@H](Cc3ccc4ccccc4c3)C(=O)O[C@@H]12`: the z-score in assay [1] was 0.72; in [2], 0.397; in assay [3] it was 0.705; in [4] it was -0.268; in [5] it was 0.575; in assay [6], -1. For the same molecule, the z-score in assay [7] was 0.688 (inactive); in assay [8], -0.381; in [9], -0.135; in assay [10] it was -2.52 (inactive).
